# Compound activity from PubChem BioAssay.
# In the library only some 2.7% were active in any assay of this set; here they are far more common.
# Wnt act: activates Wnt/beta-catenin signaling in a reporter cell assay. activator, plate reader. activation, % at 9.35 µM. hit rate 1.2% among 300,000; in the data active = activation above about 30%, passing the limit was not always enough
# GSIS activator: GLuc luminescence reporter in INS-1E cells, primary screen for activators of glucose-dependent secretion of insulin; AID 743287; activation, % at 16.6 µM; INS-1E GLuc reporter insulin secretion, 2-3 h; hit rate 0.61% among 370,000;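 active = lowest replicate activation of at least 40%, so every replicate reaches that level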
# HIV Env fusion: blocks HIV Env-driven cell-cell fusion. HeLa-JRFL Env/CEM21 cell fusion, luciferase. inhibition, % at 12.3 µM. hit rate 1.1% among 360,000;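 active = mean replicate inhibition score of at least 50 and every replicate individually at or above 50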
# MITF TRPM1 HTS: activators of MITF-driven TRPM1 promoter activity in SK-MEL-5 cells | hit rate 0.75% among 300,000 | activation, % at 12.5 µM | AID 588334 | SK-MEL-5 TRPM1-promoter luciferase, 24 h; % of positive control, neutral wells = 0;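 active = mean activation of at least 80% with every replicate also reaching 80%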
# F508del corr: correctors of CFTR F508del function in bronchial epithelial cells | CFBE cells, YFP halide quenching; stimulated with forskolin plus potentiator P3; % fluorescence drop versus neutral controls | activity (quench increase), % at 7.58 µM | hit rate 0.36% among 350,000 | AID 720511;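 active = mean added fluorescence quench of at least 8% versus neutral control, with both replicates also reaching 8%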;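 also: cells transiently co-express mutant CFTR-F508del with the halide-sensitive YFP; corrector assay measuring rescue of mutant channel to the surface after 24 h compound exposure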
# Hits are given with their value; . = inactive; / = not tested or not shown; [ ] = remark or other dose.
SMILES,Wnt act,GSIS activator,HIV Env fusion,MITF TRPM1 HTS,F508del corr
C[C@@H]1CN([C@@H](C)CO)C(=O)c2cc(NC(=O)Nc3ccc(F)cc3)ccc2O[C@H]1CN(C)Cc1ccc(-c2ccccc2)cc1,/,.,.,/,.
O=C(NCCc1ccc(Cl)cc1)c1ccc2c(c1)OCO2,37,.,.,.,.
COc1ccc(NC(=O)Nc2ccc3c(c2)[C@H]2C[C@@H](CC(=O)NCc4ccccc4F)O[C@@H](CO)[C@H]2O3)cc1,/,.,.,/,.
O=C(NOCc1ccccc1)c1ccccc1,32.0,.,.,.,.
CCc1ccc2[nH]c(=O)c(C(c3nnnn3Cc3ccc(OC)cc3)N3CCOCC3)cc2c1 (stereo not given),/,.,78,.,/
C[C@@H]1CCCCO[C@H](CN(C)C(=O)c2ccncc2)[C@H](C)CN([C@@H](C)CO)C(=O)c2cc(NC(=O)C3CCCCC3)ccc2O1,/,.,.,/,.
O=C1NC(c2ccccc2Cl)=N/C1=C/c1ccco1,52.7,.,.,.,.
CC1(C)C2CCC1(C)C(OC(=O)c1ccccc1C(=O)O)C2 (stereo not given),.,.,.,.,.
C[C@@H]1CCCCO[C@H](CN(C)CC2CCCCC2)[C@H](C)CN([C@H](C)CO)C(=O)c2cc(NC(=O)CCCN(C)C)ccc2O1,/,.,.,/,.
COc1ccc2c(c1)CC/C(=C\C=C\c1ccccc1)C2=O,31,/,.,/,/
Cc1ccsc1C(=O)OCC(=O)NC1CCCC1,.,.,/,.,.
Cc1ccc(-c2ccc3c(c2)O[C@@H](CN(C)Cc2cccnc2)[C@H](C)CN([C@H](C)CO)S3(=O)=O)cc1,/,.,74.7[16.7 µM],/,.
COc1ccccc1N/C(N)=N/c1nc(CSc2ccc(C)cc2)cc(=O)[nH]1,/,/,67,.,/
NC(Cc1ccc(Cl)cc1)c1csc(Nc2ccc(C(=O)c3ccccc3)cc2)n1 (stereo not given),.,.,.,/,.
Cc1cc(C(=O)N/N=C/c2ccc(N(C)C)cc2)c2ccccc2n1,.,.,.,.,8.3
COCCn1c(=S)[nH]c2cc(C(=O)N3CCC(C(N)=O)(N4CCCCC4)CC3)ccc2c1=O,/,.,.,.,/
COc1ccc(O)c(-c2cc(C(F)(F)C(F)F)nc(-c3ccccc3)n2)c1,/,/,/,.,/
CCOc1ccc(NC(=O)c2ccc(F)cc2F)cc1,41,.,.,93,.
CC1CCC(=C(C#N)c2nc(-c3cc4ccccc4oc3=O)cs2)CC1 (stereo not given),/,/,/,88,/
CC(=NNC(=S)Nc1ccc(C)cc1)c1ccccn1,.,.,.,.,16
Cc1cccc2nc(CSc3ccc(Cl)cc3)cn12,.,.,.,101,.
O=C(NCCc1cccs1)c1ccc(Cl)cc1,.,.,.,.,.
CCOC(=O)/C(N=Nc1ccc2c(c1)OCO2)=C(\C)O,.,.,.,115.2,.
CCN1C(=O)[C@H]2[C@@H](c3ccc(C)cc3)N3C(=O)N(c4cccc(Cl)c4)C(=O)[C@@]3(CC)[C@H]2C1=O,.,.,95.9,.,.
CCNC(=O)C[C@H]1CC[C@@H](NS(=O)(=O)c2ccc(F)cc2)[C@H](CO)O1,/,.,.,/,.
SMILES,Wnt act,GSIS activator,HIV Env fusion,MITF TRPM1 HTS,F508del corr
CCCNC(=O)C[C@@H]1CC[C@H]2[C@@H](COc3ccc(NC(=O)c4ccc5c(c4)OCO5)cc3C(=O)N2C)O1,/,.,.,/,.
COc1ccc(C(=O)N/N=C(\C)c2ccccn2)cc1OC,.,.,.,.,.
NC(Cc1ccc(C(F)(F)F)cc1)c1csc(NC(=O)Nc2ccccc2)n1 (stereo not given),.,.,78,/,.
COC(=O)[C@@H]1[C@@H](CO)[C@@H]2Cn3c(ccc(-c4cccc(F)c4)c3=O)[C@@H]2N1S(C)(=O)=O,/,.,/,/,/
O=C(O)CSc1nnc(Cc2ccccc2)n1-c1ccccc1,.,/,.,.,/
Cc1ccc(C)c(NC(=S)c2ccccn2)c1,36,/,.,.,/
CO[C@H]1CN(C)C(=O)c2ccc(NC(=O)C3CC3)cc2OC[C@@H](C)N(C(=O)NC(C)C)C[C@H]1C,/,.,/,/,.
CCOC(=O)c1ccc(NC(=O)c2cnccn2)cc1,.,.,.,119.0,/
CCOc1ccc(OCCC(=O)N(CC)CC(=O)NCc2cccs2)cc1,.,41,.,.,.
Nc1ccc(C(=O)Nc2nc3ccccc3s2)cc1,35,.,.,.,.
O=C(NCc1ccc(F)cc1)[C@@H]1[C@@H](CO)[C@@H]2Cn3c(cccc3=O)[C@@H]2N1CCC(F)(F)F,/,.,.,/,/
O=C(c1cc2ccccc2o1)N(Cc1nnc(-c2ccccc2Cl)o1)C1CC1,.,.,.,.,.
COc1cccc(C=C2Cc3ccccc3C2=O)c1,.,.,.,/,.
COc1ccc(-c2cn(CC(=O)N3CCN(C)CC3)nn2)cc1OC,/,/,.,/,.
C[C@H](CO)N1C[C@H](C)[C@H](CN(C)S(C)(=O)=O)Oc2ccc(N(C)C)cc2CC1=O,/,.,.,/,.
C[C@@H]1CN([C@@H](C)CO)C(=O)c2cc(NS(=O)(=O)c3ccc(Cl)cc3)ccc2O[C@@H](C)CCCCO[C@@H]1CN(C)C(=O)CCCN(C)C,/,.,.,/,.
O=C(Nc1ccc2[nH]ccc2c1)c1cccs1,.,.,.,106,.
O=C(Cc1c[nH]c2ccccc12)N[C@@H](Cc1c[nH]c2ccccc12)C(=O)O,.,53,.,.,.
Cc1cnc(NC(=O)c2sc(Nc3ccccc3)nc2N)o1,38.2,.,.,/,.
Cc1ccc(-c2ccc(CN3C(CC(C)C)C(=O)N(Cc4cn(CC5CCCCC5)nn4)CCS3(=O)=O)cc2)cc1 (stereo not given),.,.,.,/,.
C[C@@H]1CN([C@@H](C)CO)C(=O)c2cc(NC(=O)NC3CCCCC3)ccc2O[C@@H]1CN(C)Cc1ccc(Oc2ccccc2)cc1,/,.,/,/,.
CN1CCN(C(=O)C2CCN(c3ncc(C(F)(F)F)cc3Cl)CC2)CC1,.,.,.,.,.
Cc1ccc(S(=O)(=O)NC2c3cccc4cccc(c34)C2Sc2nncn2C)cc1 (stereo not given),.,/,.,.,.
Nc1ccc(-c2nc3ccc([N+](=O)[O-])cc3[nH]2)cc1,59.1,.,/,.,.
O=C(Nc1ccccc1)N[C@@H]1CC[C@@H](CCn2cc(-c3ccccc3F)nn2)O[C@@H]1CO,/,.,/,/,.
Clc1ccccc1C=NNc1ccccn1,39.2,.,.,.,.
COc1c(O)cc2oc(-c3ccc(O)cc3)cc(=O)c2c1O,39,.,.,.,.
